The list is not random: actives were taken first. Their share in the collection is about 3.8%.
OvCa metastasis = ovarian cancer metastasis inhibition, 3D TME model; AID 1963576; 46,000 tested, 0.1% active; Potency, µM (doses to about 45.8 µM), for the others: at the top dose activity change, negative = inhibition, usual class: inhibitors; SKOV3ip1-GFP adhesion/invasion on 3D omental model, fluorescence;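 note: potency is the fitted concentration of half-maximal effect; plate controls were DMSO wells for no effect and tomatine positive control wells for full effect; nearly all actives have a fitted effect of over 65% in size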
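A 3D layer of primary human omental fibroblasts, mesothelial cells, fibronectin and collagen I, grown 48 hr, received SKOV3ip1-GFP cells in serum-free medium plus compounds at 0.36-46 umol/L. After 2 hr RT and 16 hr 37 C, fixed adherent GFP cells were counted; normalized to DMSO and tomatine.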
B2AR arrestin ag = agonists recruiting beta-arrestin to human beta2-adrenergic receptor; P07550; HTLA Tango cells, beta-arrestin recruitment, luciferase luminescence, 18 h; Potency, µM (doses to about 46.1 µM), actives largely listed as activators; 44,000 tested, under 10 active;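 note: potency is the fitted concentration of half-maximal effect; 0% = DMSO and full agonism = EC100 isoproterenol or metaproterenol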
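Receptor–beta-arrestin recruitment read by tTA-responsive luciferase: compound titrations (up to 46 µM) incubated 18 h with Tango cells, then luminescent substrate 15 min at room temperature. Concentration-response fits classified by r2, efficacy and activity.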
GALK inhibitor = GALK (human) enzyme inhibition | P51570 | recombinant GALK, Kinase-Glo ATP luminescence, 1 h | Potency, µM (series often up to 57.5 µM), for the others: at the top dose activity, negative = inhibition, actives largely listed as inhibitors | 44,000 tested, under 10 active | AID 1347072;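 note: plate controls were full GALK reaction for no effect and reaction lacking GALK for full effect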
Target sequence (P51570 whole entry, looked up): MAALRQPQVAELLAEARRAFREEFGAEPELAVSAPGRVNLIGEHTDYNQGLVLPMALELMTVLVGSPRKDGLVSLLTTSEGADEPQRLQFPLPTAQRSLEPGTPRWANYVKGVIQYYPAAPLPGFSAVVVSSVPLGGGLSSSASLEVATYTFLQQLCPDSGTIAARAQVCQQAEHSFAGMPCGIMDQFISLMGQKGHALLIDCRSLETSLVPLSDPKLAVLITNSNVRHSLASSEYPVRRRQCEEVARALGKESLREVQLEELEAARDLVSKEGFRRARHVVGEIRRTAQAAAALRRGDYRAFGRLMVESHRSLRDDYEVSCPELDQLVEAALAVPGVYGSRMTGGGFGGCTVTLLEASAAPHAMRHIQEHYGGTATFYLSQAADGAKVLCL
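5 nM GALK; 35 uM ATP; 100 uM D-galactose; 20 mM HEPES pH 8.0, 5 mM MgCl2, 60 mM NaCl, 1 mM DTT, 0.01% BSA; 1 h RT; Kinase-Glo Plus luminescence.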
TSG101-PTAP inh = blocks PTAP binding to human TSG101, validation; 44,000 tested, under 10 active; Fluorescence polarization, FITC-PTAP peptide/Tsg101, 20 min; AID 1347069; Potency, µM (highest dose often 115 µM), usual class: inhibitors; note: potency is the fitted concentration of half-maximal effect; 0% is about no effect
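The Tsg101 binding domain, at 10 uM final, is mixed with compound and a FITC peptide bearing the PTAP motif (50 nM final). After 20 min at r.t., polarization is measured; actives defined by CRC class, efficacy cut-off 60% inhibition.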
NTMT1 inhibitor = NTMT1 methyltransferase inhibition. Q9BV86. NTMT1 MTase-Glo SAH luminescence, purified enzyme. Potency, µM (highest dose often 114 µM), without a hit: at the top dose activity change, negative = inhibition, hits mostly inhibitors. 59,000 tested, 2.5% active;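 note: potency is the fitted concentration of half-maximal effect; plate controls were DMSO vehicle for no effect and no enzyme for full effect; nearly all actives have a fitted effect of over 65% in size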
DRV1 agonist = GPR32 (DRV1) agonism, beta-arrestin recruitment. O75388. CHO-K1 GPR32 beta-arrestin PathHunter luminescence, 90 min; zero percent set by DMSO-only wells. activation, % at 76.9 µM. 48,000 tested, 2.5% active;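 active = activation of at least 60% and not above a set upper limit, about 1 call in 100 departs from these limits; inconclusive = activation of 40% to 60%, or above that upper limit; inactive = activation under 40%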; note: 0% is about no effect
Target sequence (O75388 whole entry, looked up): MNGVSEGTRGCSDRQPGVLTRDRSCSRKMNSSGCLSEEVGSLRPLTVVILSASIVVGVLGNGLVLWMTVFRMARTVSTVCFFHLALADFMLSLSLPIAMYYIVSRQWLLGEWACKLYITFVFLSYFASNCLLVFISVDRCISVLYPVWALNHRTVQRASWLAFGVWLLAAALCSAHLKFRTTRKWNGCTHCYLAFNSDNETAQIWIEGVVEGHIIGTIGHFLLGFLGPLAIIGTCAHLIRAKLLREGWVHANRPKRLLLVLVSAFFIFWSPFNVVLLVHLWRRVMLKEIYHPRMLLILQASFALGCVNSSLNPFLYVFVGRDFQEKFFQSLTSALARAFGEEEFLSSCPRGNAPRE
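Readings come from a cell-based beta-arrestin complementation format: CHO-K1 GPR32 stable cells (2,500/well) treated 90 min with compounds, then beta-Gal substrate added for 1 h before chemiluminescence imaging.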
NNMT inh = counter-screen for NTMT1 inhibitors: human NNMT inhibition. Potency, µM (titrated, usually from 57.1 µM), inactives show top-dose activity, negative = inhibition, hits mostly inhibitors. AID 1645878. 120 tested, 10% active. shares compounds with NTMT1 inhibitor. NNMT MTase-Glo luminescence, SAH detection
An asterisk follows results filed as active; i = inactive; ? = inconclusive; . = not tested or not shown; ! = repeats disagree; [ ] = remark or other dose. Unless noted, calls come from the whole dose curve; as a rule, active = well fitted curve in the direction sought with a large enough effect; inconclusive = small, poorly fitted or top-dose-only effect, or another doubt; inactive = no such curve, though single readings can be large; an effect the other way counts as inactive or inconclusive.

SMILES | OvCa metastasis | B2AR arrestin ag | GALK inhibitor | TSG101-PTAP inh | NTMT1 inhibitor | DRV1 agonist | others
CC(N)[C@H](O)c1ccc(O)c(O)c1 (stereo partly drawn) | . | . | . | . | . | 3.5
CCOc1ccc(CN(CCc2ccc3c(c2)OCO3)Cc2cccc(OC)c2)cc1 | 16.6% | i | -1.6% | i | 1.6% | -7.3
CCCCCn1cc(C(=O)C2C(C)(C)C2(C)C)c2ccccc21 | . | . | . | . | -2.6%[57.5 µM] | .
CCc1ccc(C2CCNCC2)cc1 | . | . | . | . | -2.0%[57.5 µM] | 2.9
C[C@H](N)[C@H](O)c1ccc(O)c(O)c1 | . | . | . | . | 20µM* | 6.7
O=C1C(I)=CC(=C(c2cc(I)c(O)c(I)c2)c2ccccc2C(=O)O)C=C1I | . | . | . | . | 14.1µM* | -13.3
O=C(CBr)Nc1ccc(Cl)cc1C(=O)c1ccccc1F | . | . | . | . | 14.1µM* | -6.6
Cc1ccccc1CN1CCC(N2CCC(n3c(=O)[nH]c4ccccc43)CC2)CC1 | . | . | . | . | 2.0%[57.5 µM] | .
O=C(OC[C@H]1O[C@@H](Oc2ccc(O)cc2CO)[C@H](O)[C@@H](O)[C@@H]1O)c1ccccc1 | . | . | . | . | 4.0%[29.8 µM] | .
CCCCCCCCCCCC[N+](C)(C)CCOc1ccccc1 | . | . | . | . | ? | -8.7
O=C(CCc1nc(C2=CCN(Cc3cccc(Cl)c3)CC2)no1)Nc1ccccc1F | -3.0% | i | -5.5% | i | -9.5% | 69.9*
Nc1ccccc1C(=O)O | . | . | . | . | 13.2%[57.5 µM] | -11.6
N#Cc1cc2c(nc1SCC(=O)Nc1cccc(C(F)(F)F)c1)C1CCN2CC1 | i | i | -2.4% | i | -4.7% | 63.5*
CCOc1ccc(NC(=O)c2cccn(Cc3cccc(Cl)c3)c2=O)cc1 | i | i | 1.5% | i | 8.5% | 7.8
Cc1cc(SCc2sc(-c3ccc(C(F)(F)F)c(F)c3)nc2C)ccc1OCC(=O)O | 5.7% | . | . | . | 70.8µM*! | .
CC(C)=CCN1CC[C@@]2(C)c3cc(O)ccc3C[C@@H]1[C@@H]2C | . | . | . | . | -23.5% | 20.5
CC(=O)OC1(c2ccccc2)CCN(CCc2ccccc2)CC1 | . | . | . | . | -7.1% | 85.1*
CC(C)(C)CC(C)(C)c1ccc(O)cc1 | . | . | . | . | ? | 116.4*!
CCCCCCCCCCCCCCCC[N+](C)(C)C | . | . | . | . | 25.1µM* | -5.4
CN1CC[C@]23c4c5ccc(O)c4O[C@H]2[C@@H](O)C=C[C@H]3[C@H]1C5 | . | . | . | . | ? | 11.9
N#Cc1cn([C@@H]2O[C@H](CO)[C@H](O)[C@@H]2O)c2ncnc(N)c12 | . | . | . | . | 8.91µM* | .
Oc1ccc([C@H]2CNCc3c2ccc(O)c3O)cc1O | . | . | . | . | 2.82µM* | -6.2
N#CC(OC1OC(COC2OC(CO)C(O)C(O)C2O)C(O)C(O)C1O)c1ccccc1 (stereo not drawn) | . | . | . | . | 16.3%[29.8 µM] | .
O=C(Nc1ccc(Br)cc1)c1cc(Br)cc(Br)c1O | . | . | . | . | 29.8%[57.5 µM] | 82.3*
CN1C(=S)CN=C(c2ccccc2)c2cc(Cl)ccc21 | . | . | . | . | -20.3%[57.5 µM] | -3.0
SMILES | OvCa metastasis | B2AR arrestin ag | GALK inhibitor | TSG101-PTAP inh | NTMT1 inhibitor | DRV1 agonist | others
O=C(O)c1nn(Cc2ccc(Cl)cc2Cl)c2ccccc12 | -8.0% | . | . | . | ? | 64.0*!
Cn1ncnc1COc1nn2c(-c3c(F)cccc3F)nnc2cc1C1CCC1 | . | . | . | . | 0.1%[57.5 µM] | .
O=C(O)CNC(=O)C1C(=O)N(C2CCCCC2)C(=O)N(C2CCCCC2)C1=O | . | . | . | . | 9.8% | .
COc1ccc(NC(=O)CCc2nc(C3=CCN(Cc4cccc(C)c4)CC3)no2)c(OC)c1 | i | i | -0.7% | i | -8.4% | 14.6
CCOc1ccc(CN(CCc2ccc3c(c2)OCO3)Cc2cccc(Br)c2)cc1 | -29.6% | i | 0.9% | i | 8.91µM* | -36.7
COP(=S)(OC)SCN1C(=O)c2ccccc2C1=O | . | . | . | . | 28.2µM* | -3.0
CCCCCCCCCC(CC)c1ccc(S(=O)(=O)O)cc1 (stereo not drawn) | . | . | . | . | 10µM* | 101.1*
CCN1CCCC1CNC(=O)C(O)(c1ccccc1)c1ccccc1 (stereo not drawn) | . | . | . | . | 12.8%[57.5 µM] | -13.6
COc1cc(O)c2c(c1)CCC[C@@H](O)[C@H](O)C(=O)/C=C\C[C@H](C)OC2=O | . | . | . | . | 10µM* | .
CCC(OC(C)=O)C(CC(C)NC)(c1ccccc1)c1ccccc1 (stereo not drawn) | . | . | . | . | 13.0% | 85.0*
CN(C)C(=S)SSC(=S)N(C)C | . | . | . | . | 7.94µM* | -2.1
Cc1oc2cc3oc(=O)c(CCC(=O)N4CCCCC4)c(C)c3cc2c1C | 9.5% | i | 2.1% | i | . | 86.7*
CC(C)[C@H](NC(=O)c1nn(Cc2ccc(F)cc2)c2ccccc12)C(N)=O | . | . | . | . | 5.8%[57.5 µM] | .
CC(C)(C)[C@]1(O)C[C@@H]2OC(=O)C[C@@]23C(=O)O[C@@H]2OC(=O)[C@H](O)C213 (stereo partly drawn) | -1.0% | . | . | . | -8.5%[57.5 µM] | .
C[C@@H]1O[C@@H](O[C@H]2C[C@@H](O)[C@]3(CO)[C@H]4[C@H](O)C[C@]5(C)[C@@H](C6=CC(=O)OC6)CC[C@]5(O)[C@@H]4CC[C@]3(O)C2)[C@H](O)[C@H](O)[C@H]1O | -28.5% | . | . | . | 9.9% | 65.2*!
CN(C)c1ccc(NC(=O)c2sc3nc4c(cc3c2N)N2CCC4CC2)cc1 | -2.8% | i | -0.2% | i | -1.9% | 3.7
CC(CC(C(N)=O)(c1ccccc1)c1ccccc1)N(C)C (stereo not drawn) | . | . | . | . | ? | 11.8
C#C[C@]1(O)C=C[C@H]2[C@@H]3CCC4=CC(=O)CC[C@@H]4[C@H]3CC[C@@]21CC | . | . | . | . | ? | 27.1
COc1ccc2c(c1)/C(=C/c1cnc[nH]1)C(=O)N2 | . | . | . | . | 39.8µM* | -10.4
C[C@H]1CCC[C@H](O)CCC/C=C/c2cc(O)cc(O)c2C(=O)O1 | . | . | . | . | 1.41µM* | . | NNMT inh=3.55µM*
